# Screening results from PubChem.
# The list is not random: actives were taken first. Their share in the collection is about 9.5%.
# RE007 growth inh: less growth of the S. pombe RE007 Vpr strain. S. pombe RE007 Vpr strain, BacTiter-Glo ATP luminescence, 24 h. Potency, µM (doses to about 92.2 µM), usual class: inhibitors. 360,000 compounds, 0.21% hits; active = well fitted falling curve with a large enough effect; inconclusive = small, poorly fitted or top-dose-only effect; inactive = no such curve, though single readings can be large or run the other way; also: nearly all actives have a fitted effect of over 50% in size
#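 Fission yeast strain RE007, carrying one chromosomally integrated HIV-1 vpr copy, was seeded at OD 0.01 in PMG+AL medium with 23 nL pinned compound. After 24 h at 30 °C and 99% humidity, viability was read by BacTiter-Glo luminescence.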
# Pf growth 48h: P. falciparum growth inhibition at 48 hours (one generation) | 310,000 compounds, 5.9% hits | P. falciparum luciferase growth in erythrocytes, 48 h | AID 504832 | Potency, µM (highest dose often 28.7 µM), actives largely listed as inhibitors
#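 Erythrocytes infected with P. falciparum carrying an integrated firefly luciferase reporter (2% hematocrit, 0.1% parasitemia final) were exposed to compounds in RPMI 1640 with 0.5% Albumax at 37 C, 5% CO2. Growth inhibition was scored as reduced luminescence.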
# NS1 function inh: inhibitors of influenza NS1 protein function; Potency, µM (titrated, usually from 46.1 µM); 270,000 compounds, 0.4% hits; AID 2326; calls by dose curve; also: actives are rising curves; nearly all actives have a fitted effect of over 50% in size
#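 Compounds were scored for reversing the slow growth caused by influenza A NS1 in S. cerevisiae, measured by optical density at 600 nm. Assay medium contained 2% galactose at pH 6.0; NS1-free yeast of the same strain were the positive control.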
# Pf growth 96h: P. falciparum growth inhibition at 96 hours. Potency, µM (highest dose often 28.7 µM), usual class: inhibitors. 320,000 compounds, 6.9% hits. P. falciparum luciferase reporter growth, 96 h
#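 Plates of compound plus infected erythrocytes (2% hematocrit, 0.05% parasitemia final) incubate 96 hours, 37 C, 5% CO2. Detection reagent added; reduced luminescence from the parasites' luciferase reporter flags inhibition.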
# SARS PLpro yeast: SARS-CoV PLP inhibition in yeast. Potency, µM (highest dose often 32.9 µM), usual class: activators. 330,000 compounds, 0.19% hits. S. cerevisiae expressing SARS-CoV PLpro, growth rescue; calls by dose curve; also: nearly all actives have a fitted effect of over 55% in size
# A number is an active result; - = inactive; ? = inconclusive; . = not tested or not shown; ! = a repeat was not active; [ ] = another dose, or the depositor's remark. Unless noted, calls follow the shape of the dose curve; as a rule, active = well fitted inhibition curve with a large enough effect; inconclusive = small, poorly fitted or top-dose-only effect, or another doubt; inactive = no such curve, though single readings can be large or run the other way.
SMILES,RE007 growth inh,Pf growth 48h,NS1 function inh,Pf growth 96h,SARS PLpro yeast
CC1CC(C)CN(C(=O)c2ccc(NS(=O)(=O)c3ccc4[nH]c(=O)[nH]c4c3)cc2)C1 (stereo unspecified),-,?,.,?,-
COc1ccc(C2CC(=O)C(C=NCCCN3CCOCC3)=C(O)C2)cc1 (stereo unspecified),-,-,-,3.3µM,-
Cc1ccc(-c2cc3nc(NCCc4ccncc4)n(C)c(=O)c3s2)cc1,-,.,.,.,.
COc1ccc(CNC(C)C(=O)Nc2ccc3ccccc3c2)cc1OC (stereo unspecified),-,-,.,-,-
COc1ccc(C(=O)O)cc1S(=O)(=O)Nc1ccccc1Cc1ccccc1,-,-,-,-,-
Cc1nnc(SCC(=O)Nc2ncc(S(=O)(=O)c3ccc([N+](=O)[O-])cc3)s2)s1,-,-,-,-,-
COc1ccc(S(=O)(=O)N2CCOCC2)cc1NC(=O)COc1ccc(C(C)=O)cc1OC,-,-,.,-,-
Cc1ccc(NC(=O)c2cc(-c3ccccc3)nn2-c2ccccc2)cc1,-,-,-,10µM,-
C#CCOCCOCCOCCNc1nc(N2CCN(C(=O)Cn3cc(CC(C)O)nn3)CC2)nc(N2CCN(C(=O)[C@H](C)n3cc(CCCN=C(N)N)nn3)CC2)n1 (stereo partly specified),-,-,-,12µM,-
CCOc1ccccc1-n1c(SCC(=O)N2CCCc3ccccc32)nnc1-c1cccnc1,-,?,-,?,-
COc1cc(/C=N\Nc2nc(-c3ccc(C)cc3)c(NC(C)=O)s2)ccc1O,-,10.4µM,-,5.86µM,-
CCN1CCCC1CN(Cc1cc2cc(C)cc(C)c2[nH]c1=O)C(=O)Nc1ccccc1OC (stereo unspecified),-,9.28µM,-,-,-
CS(=O)(=O)c1ccc(Cl)c(NC(=O)COC(=O)C23CC4CC(CC(C4)C2)C3)c1,-,5.22µM,.,8.28µM,-
Brc1cccc(-c2cnco2)c1,-,-,-,-,-
CCOC(=O)[C@H]1[C@H]2COc3ccc(Br)cc3[C@@H]2N2C(=O)CN(Cc3ccc(Cl)cc3)C(=O)[C@@]12C,-,.,.,.,-
CCOC(=O)C1=C(O)/C(=C/c2cn(CC(=O)N3CCCC3)c3ccccc23)SC1=Nc1ccccc1,-,4.7µM,-,3.3µM,-
COc1ccc(Cl)cc1C(=O)Nc1ccccc1N1CCN(C(=O)C(C)C)CC1,-,5.9µM,-,5.2µM,-
N#CC(C(=O)Nc1ccc(Cl)c(Cl)c1)=C1Nc2ccccc2N1,-,-,-,2.6µM,-
CCC(C)N(NC(C)=O)c1nc(Cl)nc(NC(C)C)n1 (stereo unspecified),-,2.08µM,-,?,-
CC1CCCN(S(=O)(=O)c2cccc(C(=O)OCC(=O)N(C)Cc3c(F)cccc3Cl)c2)C1 (stereo unspecified),-,.,.,.,-
OC1(c2cccc(C(F)(F)F)c2)CCN(c2ccc(-c3ccccc3)nn2)CC1,-,-,-,3.7µM,-
O=Nc1c(O)n(Cc2ccc(Cl)cc2)c2ccccc12,-,13µM,-,?,-
Cc1cc2nc(-c3cccc(Cl)c3)c(Cc3ccsc3)n2c(C)c1Br,-,.,.,.,.
CC(C)N1CCC1(C)C(=O)Nc1cc(-c2ccccc2)nn1C (stereo unspecified),-[18.4 µM],.,.,.,.
COc1cccc(C(=O)NCCS(=O)(=O)N2CCC(C)CC2)c1,-,-,.,-,-
SMILES,RE007 growth inh,Pf growth 48h,NS1 function inh,Pf growth 96h,SARS PLpro yeast
C[C@@H](OC(=O)N1CCCCC1)[C@H]1O[C@]2(C)CCCC[C@H]1O2,-,-,.,-,-
CCC(C)NC(=O)CSc1nc2ccsc2c(=O)n1-c1ccc(OC)cc1 (stereo unspecified),-,-,-,12µM,-
O=C1c2c(O)ccc(O)c2C(=O)c2c(NCCNCCO)ccc(NCCNCCO)c21,?,0.828µM,-,0.928µM,.
O=C(CCCN1C(=O)NC2(CCCC2)C1=O)Nc1cccc(S(=O)(=O)N2CCOCC2)c1,-,?,.,-,-
CC(C)Oc1cc(O)c2c(c1)OCC=C2CCC(=O)O,.,.,-,.,.
COc1ccc(-n2nc(C(=O)NCC(=O)N3CCOCC3)c3ccccc3c2=O)cc1OC,-,-,-,?,-
O=C1CC(N2CCOCC2)C(=O)N1c1ccc(Cl)cc1 (stereo unspecified),?,7.4µM,-,-,-
O=C(N1CCCC1)N1CCN(c2ncnc3c(-c4ccc(Cl)cc4)nsc23)CC1,.,-,-,1.9µM,-
OC(CN1CCCCC1)Cn1c2ccccc2c2ccccc21 (stereo unspecified),-,?,-,-,-
CCN(CC)S(=O)(=O)c1ccc(NC(=O)CN(c2ccc(OC)cc2OC)S(C)(=O)=O)cc1,-,9.3µM,-,-,-
O=C1C=CC(O)(c2cc(=O)c3c(O)cc(O)cc3o2)C=C1,-,9.28µM,?,14.7µM,-
Cc1cc(NC(=O)CCc2ccc(S(=O)(=O)N3CCOCC3)cc2)n(-c2ccccc2)n1,-,13µM,-,?,-
C=CCNc1cc(F)ccc1S(=O)(=O)NCC=C,-,.,.,.,-
COc1ccc(CNC(=O)CCc2ccc(S(=O)(=O)N3CCCCCC3)cc2)cc1OC,-,?,.,?,-
